Bioassay records (PubChem)
Pf Dd2 growth: qHTS Primary assay for Inhibitors of Plasmodium falciparum Dd2 growth in vitro; P. falciparum Dd2 growth, SYBR Green, 72 h; Potency, µM (titrated, usually from 28.9 µM), for the others: top-dose activity, negative = inhibition, usual class: inhibitors; 4.3% of 120,000 active; active means well fitted inhibition curve with a large enough effect;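 further: plate controls were DMSO vehicle for no effect and reference drug for full effect; nearly all actives have a fitted effect of over 65% in size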
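Readout: SYBR Green fluorescence, 485 nm excitation, 535 nm emission, after ~16 h lysis at 37C. Before that, Dd2-infected red cells (2.5% hematocrit) grew 72 h with compound, 29 uM top final concentration.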
An asterisk follows results filed as active; i = inactive; [ ] = dose if it differs, or a comment. The sample as a whole holds a higher share of hits than the screen did. Potency means the concentration at half of the fitted maximal effect.

SMILES | Pf Dd2 growth
Cn1cnc2cc(-c3ccc(F)cc3)cc(C(=O)NCCc3cnc[nH]3)c21 | -3.8%[44.1 µM]
CC1CCN(CCNC(=O)c2ccc(Cn3c(SCc4ccccc4)nc4cccnc43)cc2)CC1 | 10µM*
Cc1ccc(CN2CCc3nc(N4CCOCC4)[nH]c(=O)c3CC2)s1 | i[5.79 µM]
O=C(Nc1ccc2ncnc(N3CCCCC3)c2c1)c1ccsc1 | i
Cc1cccc(OCC(=O)NC2CCc3nn(CC4CC4)c(=O)n3CC2)c1 (stereo unspecified) | -16.4%
Cc1ccc(NC(=O)Cn2c(C)cc3nc4n(c(=O)c32)CCC4)cc1 | i
COc1ccc(-n2nc3n(c2=O)CCN([S+](=O)([O-])c2cccs2)C3)cc1 | i
Cn1c(=O)c2cc(C(=O)NCCCN3CCN(c4ccccc4F)CC3)sc2c2ccccc21 | 53.6%[5.79 µM]
CN1C(=O)c2ccccc2Sc2ccc(NC(=O)N3CCN(c4ccccc4F)CC3)cc21 | 12.6µM*
Cc1ccc(C)c(NS(=O)(=O)c2ccc3c(c2)CCCN3C(=O)C2CCC2)c1 | -12.8%
CCOC(=O)c1c(NC(=O)COc2cccc(C)c2C)sc(C(C)=O)c1C | 44.3%
CCc1nc2c(c(-c3ccc(Cl)cc3)n1)CCN(CCC(C)C)CC2 | -19.4%
CN1CCC(NC2CCOCC2)CC1 | -4.5%
O=C1c2cnc(-c3ccc(O)c(F)c3)nc2OCCN1c1ccccc1 | i
COc1cc(C(=O)NCCSc2c(C)[nH]c3ccccc23)cc(OC)c1OC | -21.2%
Cc1cc(Nc2cccc(Cl)c2)nc2ccc(NC(=O)Cc3ccc(Cl)cc3)cc12 | -23.7%
Cc1ccn(CC(=O)NCc2cccnc2Oc2ccccc2)n1 | -5.0%
Cc1nc(-c2ccc(S(=O)(=O)Nc3ccc(C)c(N(C)C)c3)cc2)co1 | 12.0%
O=C(Nc1ccccc1)N[C@H]1CO[C@H]2[C@@H]1OC[C@@H]2n1nnnc1-c1ccc2c(c1)OCO2 | -1.9%
CC(=O)c1ccc(NC(=O)Cn2cnc3nc4c(cc3c2=O)CC(C)CC4)cc1 (stereo unspecified) | 28.1%
CCc1ccc(NC(=O)CC(c2ccc(C)cc2)N2Cc3ccccc3C2=O)cc1 (stereo unspecified) | i
Cn1cccc1CN1CCC2(CC1)C(=NC1CCCCC1)NC(=O)N2c1cccnc1 | 53.5%
CCCc1nnc(C[C@@H]2C[C@@H](C(C)C)[C@H](CN3CC[C@H](NC(C)=O)C3)C=C2C)o1 | 5.01µM*
COCc1nc2nc(-c3ccccc3)c(-c3ccccc3OC)cc2n1C | -6.0%[44.1 µM]
CCC(=O)N1CCC(Oc2ncccc2C(=O)N(C)C)CC1 | 11.4%
SMILES | Pf Dd2 growth
COCCOC1CN(C2CCN(C(=O)NC(C)C)CC2)C12CCCCC2 (stereo unspecified) | i
COCCCNC(=O)[C@@H]1Cc2cn(Cc3cc(C)on3)c3cccc(c23)[C@H](CC(C)C)N1 | i
Cc1ccccc1Nc1c(-c2ccc(N3CCOCC3)cc2)nc2ccc(Cl)cn12 | 8.91µM*
CCc1nc(-c2c3n(c(=O)n(CC(=O)Nc4cc(F)ccc4F)c2=O)CCCC3)no1 | -18.0%
Cc1ccc(Cc2nc3ccccc3nc2SCC(=O)N2CCC(C)CC2)cc1 | 10µM*
COc1ccccc1N1CCN(C(=O)c2cc(-c3ccc(C)c(F)c3)on2)CC1 | -6.3%
O=C(c1ccccc1)N1CCC(c2nnc3n2C(C(=O)N2CCN(c4ncccn4)CC2)CC3)CC1 (stereo unspecified) | 130.1%
CCC(C)Cn1c(COc2ccc(OC)cc2)nc2ccccc21 (stereo unspecified) | i
CNc1ccc(-c2noc([C@@H]3CCCN3Cc3cccnc3)n2)cn1 | i
CCCn1ccc2sc(C)c(C(=O)NCc3cc(F)ccc3F)c2c1=O | -4.9%
Cc1ccc2oc(=O)c3cnn(CC(=O)N4CCN(c5cccc(C(F)(F)F)c5)CC4)c3c2c1 | 72.9%[5.79 µM]
Cc1cc(C)c(NC(=O)Cn2cccc2-c2nc(-c3ccc(F)cc3)no2)c(C)c1 | 95.2%
COCCNC(=O)[C@@H]1C[C@H](Oc2ccccc2)CN1C(=O)Cc1c[nH]c2ccccc12 | -19.9%
COCCn1cc(CN(C)Cc2ccccc2)ccc1=O | 2.6%
O=C(NCC1CCN(c2cc(-c3ccccc3)[nH]n2)CC1)c1ccc[nH]c1=O | -28.4%
CC1(C(=O)O)CCN([S+](=O)([O-])c2cc(C(F)(F)F)cc(C(F)(F)F)c2)CC1 | 11.7%
CC1CCC(NC(=O)c2ccc3c(c2)N(Cc2cccc(Cl)c2)C(=O)c2ccccc2S3(=O)=O)CC1 (stereo unspecified) | 11.2µM*
N#Cc1ccc(O[C@@H]2CCOC[C@H]2NC(=O)CCc2cc(=O)[nH]o2)cc1 | -16.4%
CCOc1ccc(-c2cc(C(=O)N3CCN(S(=O)(=O)c4cc(Cl)ccc4OC)CC3)[nH]n2)cc1 | i
Cc1ccc(Cl)cc1N1CCN(C(=O)CCNS(=O)(=O)c2ccc3c(c2)CCN3C(=O)C2CC2)CC1 | -7.1%
CCOCCCNC(=O)NCCc1noc(-c2cccnc2)n1 | 6.9%
O=C(NCc1ccc(F)cc1)c1nc(-c2cc(Cl)cc(Cl)c2)c2ccccn12 | 10µM*
